Laboratory results published in PubChem BioAssay AID1159580 (chemical genetic matrix, 2015).
Hit rate of the full screen: of about 5,500 compounds, about 2,000 (36%) were called active. Another 18% or so got no clear call; they are omitted. Cut-off read from the data, not from the text of the source: active = normalized growth mostly below about 0.91 (no sharp cut-off); inconclusive = no clear call, values can overlap the other calls; inactive = mostly above about 0.92. The list shows a part of the results.

Assay: chemical genetic growth profiling, strain panel (AID 1159580);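 note: tested at 20 µM; growth read once vehicle control cultures reached saturation at 30 °C; 1 = growth at the plate median or of vehicle wells; lower values mean less growth of the strain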
Settings: growth OD

Measured: normalized growth

Cc1ccc(Cl)c(Nc2ccccc2C(=O)O)c1Cl
active: S. cerevisiae deletion strains, locus YJR075W, strain HOC1, active compounds read low 0.877 | S. cerevisiae deletion strains, locus YKL160W, strain elf1, active compounds read low 0.824 | S. cerevisiae deletion strains, locus YKR001C, strain vps1, active compounds read low 0.581 | S. cerevisiae deletion strains, locus YKR026C, strain gcn3, active compounds read low 0.893 | S. cerevisiae deletion strains, locus YKR091W, strain srl3, active compounds read low 0.879 | S. cerevisiae deletion strains, locus YLL001W, strain dnm1, active compounds read low 0.815 | S. cerevisiae deletion strains, locus YLL026W, active compounds read low 0.893 | S. cerevisiae deletion strains, locus YLL041C, strain sdh2, active compounds read low 0.886 | S. cerevisiae deletion strains, locus YLR027C, strain aat2, active compounds read low 0.907 | S. cerevisiae deletion strains, locus YLR039C, strain RIC1, active compounds read low 0.399 | S. cerevisiae deletion strains, locus YLR102C, strain apc9, active compounds read low 0.887 | S. cerevisiae deletion strains, locus YLR221C, strain rsa3, active compounds read low 0.809 | S. cerevisiae deletion strains, locus YLR258W, strain gsy2, active compounds read low 0.852 | S. cerevisiae deletion strains, locus YLR262C, strain YPT6 (second series), active compounds read low 0.499 | S. cerevisiae deletion strains, locus YLR262C, strain YPT6, active compounds read low 0.492 | S. cerevisiae deletion strains, locus YLR268W, strain sec22, active compounds read low 0.77 | S. cerevisiae deletion strains, locus YLR320W, strain mms22, active compounds read low 0.659 | S. cerevisiae deletion strains, locus YLR330W, strain CHS5, active compounds read low 0.893 | S. cerevisiae deletion strains, locus YLR342W, strain FKS1 (second series), active compounds read low 0.789 | S. cerevisiae deletion strains, locus YLR342W, strain FKS1, active compounds read low 0.857 | S. cerevisiae deletion strains, locus YLR370C, strain arc18, active compounds read low 0.83 | S. cerevisiae deletion strains, locus YLR371W, strain rom2, active compounds read low 0.894 | S. cerevisiae deletion strains, locus YLR384C, strain iki3, active compounds read low 0.893 | S. cerevisiae deletion strains, locus YLR418C, strain cdc73, active compounds read low 0.649 | S. cerevisiae deletion strains, locus YML016C, strain PPZ1, active compounds read low 0.894 | S. cerevisiae deletion strains, locus YML032C, strain rad52, active compounds read low 0.862 | S. cerevisiae deletion strains, locus YML120C, strain ndi1, active compounds read low 0.795 | S. cerevisiae deletion strains, locus YML124C, strain tub3, active compounds read low 0.888 | S. cerevisiae deletion strains, locus YMR058W, strain fet3, active compounds read low 0.866 | S. cerevisiae deletion strains, locus YMR078C, strain ctf18, active compounds read low 0.896 | S. cerevisiae deletion strains, locus YMR125W, strain sto1, active compounds read low 0.854 | S. cerevisiae deletion strains, locus YMR129W, active compounds read low 0.889 | S. cerevisiae deletion strains, locus YMR205C, strain PFK2, active compounds read low 0.737 | S. cerevisiae deletion strains, locus YMR223W, strain ubp8, active compounds read low 0.82 | S. cerevisiae deletion strains, locus YMR231W, strain pep5, active compounds read low 0.843 | S. cerevisiae deletion strains, locus YMR263W, strain SAP30, active compounds read low 0.873 | S. cerevisiae deletion strains, locus YNL071W, strain lat1, active compounds read low 0.702 | S. cerevisiae deletion strains, locus YNL175C, strain NOP13, active compounds read low 0.907 | S. cerevisiae deletion strains, locus YNL197C, strain WHI3, active compounds read low 0.893 | S. cerevisiae deletion strains, locus YNL209W, strain ssb2, active compounds read low 0.917 | S. cerevisiae deletion strains, locus YNL224C, strain SQS1, active compounds read low 0.915 | S. cerevisiae deletion strains, locus YNL307C, strain MCK1, active compounds read low 0.645 | S. cerevisiae deletion strains, locus YNL322C, strain KRE1 (second series), active compounds read low 0.903 | S. cerevisiae deletion strains, locus YNL322C, strain KRE1, active compounds read low 0.893 | S. cerevisiae deletion strains, locus YNR049C, strain mso1, active compounds read low 0.885 | S. cerevisiae deletion strains, locus YNR052C, strain pop2, active compounds read low 0.835 | S. cerevisiae deletion strains, locus YOL147C, strain pex11, active compounds read low 0.868 | S. cerevisiae deletion strains, locus YOR061W, strain CKA2, active compounds read low 0.882 | S. cerevisiae deletion strains, locus YOR069W, strain VPS5, active compounds read low 0.891 | S. cerevisiae deletion strains, locus YOR070C, strain gyp1, active compounds read low 0.864 | S. cerevisiae deletion strains, locus YOR083W, strain WHI5, active compounds read low 0.868 | S. cerevisiae deletion strains, locus YOR106W, strain vam3, active compounds read low 0.85 | S. cerevisiae deletion strains, locus YOR144C, strain elg1, active compounds read low 0.898 | S. cerevisiae deletion strains, locus YOR184W, strain ser1, active compounds read low 0.621 | S. cerevisiae deletion strains, locus YOR265W, strain rbl2, active compounds read low 0.892 | S. cerevisiae deletion strains, locus YOR270C, strain vph1, active compounds read low 0.617 | S. cerevisiae deletion strains, locus YOR290C, strain snf2, active compounds read low 0.746 | S. cerevisiae deletion strains, locus YOR316C, strain cot1, active compounds read low 0.881 | S. cerevisiae deletion strains, locus YPL051W, strain arl3, active compounds read low 0.771 | S. cerevisiae deletion strains, locus YPL078C, strain atp4, active compounds read low 0.774 | S. cerevisiae deletion strains, locus YPL240C, strain hsp82, active compounds read low 0.879 | S. cerevisiae deletion strains, locus YPL241C, strain CIN2, active compounds read low 0.943 | S. cerevisiae deletion strains, locus YPR119W, strain clb2, active compounds read low 0.87 | S. cerevisiae deletion strains, locus YPR163C, strain tif3, active compounds read low 0.903 | S. cerevisiae deletion strains, locus YPR167C, strain met16, active compounds read low 0.882 | S. cerevisiae deletion strains, strain wtn01, active compounds read low 0.859 | S. cerevisiae strains, strain wild type, active compounds read low 0.888
inactive: S. cerevisiae deletion strains, locus YJR066W, strain TOR1, active compounds read low 0.963 | S. cerevisiae deletion strains, locus YKL009W, strain mrt4, active compounds read low 0.97 | S. cerevisiae deletion strains, locus YKL068W, active compounds read low 0.975 | S. cerevisiae deletion strains, locus YKL085W, strain MDH1 (second series), active compounds read low 0.957 | S. cerevisiae deletion strains, locus YKL085W, strain MDH1, active compounds read low 0.957 | S. cerevisiae deletion strains, locus YLR058C, strain SHM2, active compounds read low 0.895 | S. cerevisiae deletion strains, locus YLR113W, strain HOG1, active compounds read low 1.02 | S. cerevisiae deletion strains, locus YLR357W, strain rsc2, active compounds read low 0.994 | S. cerevisiae deletion strains, locus YMR307W, strain GAS1, active compounds read low 0.638 | S. cerevisiae deletion strains, locus YNL067W, strain RPL9B, active compounds read low 0.92 | S. cerevisiae deletion strains, locus YNL153C, strain GIM3, active compounds read low 0.898 | S. cerevisiae deletion strains, locus YNL183C, strain NPR1, active compounds read low 0.992 | S. cerevisiae deletion strains, locus YNL233W, strain BNI4, active compounds read low 0.913 | S. cerevisiae deletion strains, locus YNL248C, strain rpa49, active compounds read low 0.931 | S. cerevisiae deletion strains, locus YNL250W, strain rad50, active compounds read low 0.993 | S. cerevisiae deletion strains, locus YNL271C, strain bni1, active compounds read low 0.955 | S. cerevisiae deletion strains, locus YNL298W, strain CLA4, active compounds read low 0.932 | S. cerevisiae deletion strains, locus YOL006C, strain TOP1, active compounds read low 0.697 | S. cerevisiae deletion strains, locus YOL012C, strain htz1 0.653 | S. cerevisiae deletion strains, locus YOR001W, strain rrp6, active compounds read low 0.95 | S. cerevisiae deletion strains, locus YOR080W, strain dia2, active compounds read low 0.914 | S. cerevisiae deletion strains, locus YOR083W, strain WHI5 (second series), active compounds read low 0.971 | S. cerevisiae deletion strains, locus YOR136W, strain idh2, active compounds read low 0.953 | S. cerevisiae deletion strains, locus YOR231W, strain MKK1, active compounds read low 1.01 | S. cerevisiae deletion strains, locus YPL106C, strain sse1, active compounds read low 1.04 | S. cerevisiae deletion strains, locus YPL256C, strain CLN2, active compounds read low 0.996 | S. cerevisiae deletion strains, locus YPR141C, strain kar3, active compounds read low 0.963
